Data as given in PubChem BioAssay AID720509 (The Scripps Research Institute Molecular Screening Center, 2013).
In all, about 370,000 compounds went through this assay and about 760 (0.21%) were called active.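 How the source made its calls: active means inhibition above a per-campaign cutoff: mean of compounds within control limits plus 3 SD (cut at about 15% in these data); inactive means the rest.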 The entries come from a sample that favours actives as a whole.

biological target: Fibrinogen beta chain (Homo sapiens) (UniProt P02675); experiment: inhibitors of Tn6 peptide binding to fibrin DD(E), primary screen, biochemical, fluorescence polarization, human fibrin, Tn6 probe (AID 720509); conditions: Fibrin DD(E) TRITC-Tn6 fluorescence polarization displacement; at 8.3 µM; active compounds read high;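 further: 0% = median of all compound wells on the plate and 100% = blocking peptide control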
Sequence (P02675 whole entry, looked up): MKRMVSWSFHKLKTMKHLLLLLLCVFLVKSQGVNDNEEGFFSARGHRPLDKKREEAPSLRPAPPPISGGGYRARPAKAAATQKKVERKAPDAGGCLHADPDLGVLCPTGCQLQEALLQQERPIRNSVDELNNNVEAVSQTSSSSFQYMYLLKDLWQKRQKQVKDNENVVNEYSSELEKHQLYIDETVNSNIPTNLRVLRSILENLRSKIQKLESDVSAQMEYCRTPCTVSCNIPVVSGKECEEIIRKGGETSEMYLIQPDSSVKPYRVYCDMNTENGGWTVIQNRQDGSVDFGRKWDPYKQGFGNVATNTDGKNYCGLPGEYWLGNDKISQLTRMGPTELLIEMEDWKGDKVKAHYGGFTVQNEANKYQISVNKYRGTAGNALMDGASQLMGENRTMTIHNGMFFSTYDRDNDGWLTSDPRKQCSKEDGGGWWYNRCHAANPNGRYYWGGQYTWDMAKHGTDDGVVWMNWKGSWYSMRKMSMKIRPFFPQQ

inhibition, inactive:
CC(=O)OC(C)C[N+](C)(C)C (centres undefined) 3.71%
C[C@H](CO)N1C[C@H](C)[C@@H](CN(C)Cc2ccc(-c3ccccc3)cc2)Oc2ccc(NC(=O)Cn3cnnn3)cc2C1=O 4.05%
COc1ccccc1C(=O)COC(=O)CSCC(=O)Nc1cc(C)on1 0.48%
COc1ccc(-n2cnnc2SCC(=O)Nc2cccc(S(N)(=O)=O)c2)cc1 11.3%
CCCCNC(=O)C[C@@H]1C[C@@]2(C(=O)OCC)CCC=C2N(Cc2ccco2)C1=O 3.81%
CCc1nc2ccccc2c(C(=O)OC2CCCCC2=O)c1C (centres undefined) -0.37%
O=C(NC1CCCCC1)c1ccc(CNc2c(N3CCOCC3)c(=O)c2=O)cc1 -6.33%
Cc1ccc(OCCNC(=O)c2cccc(S(=O)(=O)N3CCN(Cc4ccccc4)CC3)c2)cc1 4.41%
Cc1sc2ncn(CC(=O)NCCCC(=O)N(C)Cc3ccccc3)c(=O)c2c1C 6.86%
O=C(NC1CCc2ccccc21)C12CN(Cc3ccccc3)CC1C(c1cccc([N+](=O)[O-])c1)=NO2 (centres undefined) 1.76%
Cc1cccc(N(C(=O)c2csnn2)C(C(=O)NCc2ccccc2)c2ccncc2)c1 (centres undefined) 1%
CN(C)c1cccc(NC(=O)c2ccc(-c3ccc(F)c(F)c3)c3ccoc23)c1 -0.65%
CC(C)CSc1nnc(-c2cccnc2)n1Cc1ccccc1 -2.2%
C=CC(COCc1ccccc1)N(CC(=O)OC)S(=O)(=O)c1cc(Br)ccc1OC (centres undefined) -3.84%
COC(=O)[C@@H]1CCCN1C(=O)c1cc(COc2cccc3cccnc23)on1 7.18%
C[C@@H]1CN([C@H](C)CO)C(=O)CCCn2cc(nn2)CO[C@H]1CN(C)S(=O)(=O)c1ccc(Oc2ccccc2)nc1 -1.11%
COc1cccc(NC(=O)Cn2c3ccc(F)cc3c3nc4n(c(=O)c32)CCS4)c1 -7.55%
Cc1ccc(NC(=O)Cn2sc3ccccc3c2=O)cc1 1.72%
Cc1ccc(C(=O)NC2CCN(C(=O)Nc3ccccc3Cl)CC2)cc1 0.49%
CN1CCN(C(=O)c2ccc(-c3cc4nc(NCc5cccnc5)n(C)c(=O)c4s3)cc2)CC1 -11.9%
O=C(NCc1ccccc1)c1ccc(CNc2c(N3CCCC3)c(=O)c2=O)cc1 -2.33%
Cc1cc(=O)oc(C)c1C(=O)NCCN(C)Cc1ccccc1 -1.95%
COc1ccc2c(c1)c1ncn(Cc3ccccn3)c(=O)c1n2C -7.12%
NS(=O)(=O)c1ccc(NC(=O)/C=C/c2ccccc2Cl)cc1 -10.6%
COC(=O)C1=C(C)N(c2ccc(C)cc2)/C(=C/c2ccc(O)cc2)C1=O 1.49%
CCc1ccc(NC(=O)CN2CCC(C(=O)c3ccc(OC)cc3)CC2)cc1 3.02%
O=C(C(NS(=O)(=O)c1cccc2nsnc12)c1ccccc1)N1CCN(c2ccccc2)CC1 (centres undefined) 8.08%
N=c1n(Cc2ccc(Cl)cc2)c2ccccc2n1CC(O)c1ccco1 (centres undefined) 0.26%
COc1ccc(NS(=O)(=O)c2cc3c(cc2C)N(C(C)=O)CCO3)cc1 -0.74%
O=C(Cc1c(Cl)cccc1Cl)NC1CC1 6.01%
Cc1c(C(=O)NCCCc2ccccc2)cccc1[N+](=O)[O-] 7.53%
CC(C)N(c1ccccc1)c1ncnc(NCCC(=O)O)c1[N+](=O)[O-] 0.23%
CCOC(=O)N1CCC(NC(=O)C(NS(=O)(=O)c2ccc3c(c2)CCN3C(=O)CC)C(C)C)CC1 (centres undefined) 0.83%
OCCC1CN(Cc2ccc3nsnc3c2)CCN1C1CCCCC1 (centres undefined) -12.1%
CC(C)c1cc(NCc2ccccn2)n2c(nc3ccccc32)c1C#N 5.58%
COc1ccc(NC(=O)c2cc([N+](=O)[O-])ccc2NC(=O)CNC2CCCCC2C)c(OC)c1 (centres undefined) -3.72%
CC1CN(S(=O)(=O)c2cccc(C(F)(F)F)c2)CN1C(=O)N1CCOCC1 (centres undefined) -4.35%
O=C(NCCCn1ccnc1)C1CCCN(S(=O)(=O)c2cc(Cl)ccc2Cl)C1 (centres undefined) 1.05%
O=C1CCc2cc(S(=O)(=O)N3CCC(C(=O)NCc4ccccc4Cl)CC3)ccc2N1 -0.95%
COc1ccc([C@H]2OC(=O)C[C@H]2C(=O)N2CCN(c3ccccc3F)CC2)cc1OC -0.84%
O=C(NCc1ccccc1)c1cccc(NC(=O)C2CCCCC2)c1 3.16%
CC(C)(C)c1cc(=O)n2c(nc3ccccc32)[nH]1 -1.54%
CSc1ccccc1NC(=O)c1cnc2sc(C)cn2c1=O 7.27%
Cc1ccc(Nc2nc(CSc3nnc(-c4ccncc4)n3-c3ccccc3C)cs2)cc1 -3.59%
Cc1ccccc1OCC(=O)NCC(=O)OCC(=O)c1ccc2ccccc2c1 -2.48%
COC(=O)[C@]12C[C@H](CC(=O)NCc3cccc(C(F)(F)F)c3)C(=O)N(Cc3ccc4c(c3)OCO4)C1=C[C@H](COCc1ccccc1)O[C@@H]2C -3.35%
Cc1ccccc1N(C(=O)Cc1cccs1)C(C(=O)NC1CCCCC1)c1cn(C)nc1C (centres undefined) -5.36%
CCCCNC(=O)OC1CC2CC1[C@H]1CCCCN1C2=O (some centres undefined) -8.63%
CC(C)Oc1cc(F)ccc1-c1cc(C(=O)Nc2cccc(Cl)c2)[nH]n1 -6.05%
CN1CCN(S(=O)(=O)c2ccc(Nc3ccc(F)cc3)nc2)CC1 -3.71%
COc1ccc(C2/C=C\CN(S(=O)(=O)c3cccs3)CC(=O)N2Cc2ccc(F)cc2)cc1 (centres undefined) -0.69%
Cc1ccc(-c2nc(C)sc2CC(=O)OCC(=O)Nc2c(F)cccc2F)cc1 4.3%
N#Cc1ccc(COC(=O)Cn2nnc(-c3ccccc3)n2)cc1 0.38%
O=C(OCc1cc(=O)n2ccsc2n1)C1(c2ccc(Cl)cc2)CC1 4.84%
CC(=O)n1cc([C@@H]2C=C(C(=O)N3CCN(Cc4ccc5c(c4)OCO5)CC3)O[C@H](OCc3ccc(CO)cc3)C2)c2ccccc21 3.52%
CCn1ccnc1CN(C)C(=O)c1ccc2nc(Cc3ccc(OC)cc3)oc2c1 -4.19%
Cc1nc(-c2ccc(F)cc2)c(CC(=O)N2CCN(S(=O)(=O)c3ccc(F)cc3)CC2)s1 -5.03%
COc1ccc(S(=O)(=O)NC2(C(F)(F)F)N=C3SCCN3C2=O)cc1 (centres undefined) 3.58%
Oc1c(Cl)cc(Cl)c(Cl)c1Cc1c(O)c(Cl)cc(Cl)c1Cl -7.14%
CSC1=NN(c2ccccc2)CN(c2ccccc2)N1C -0.87%
Cc1cc(=O)oc(C)c1C(=O)Nc1cnc2ccccc2c1 -3.11%
CCOc1cccc(-c2nnc(SCC(=O)NC3CC3)n2C)c1 6.34%
CCCN(CC(=O)Nc1ccc(OC)c(OC)c1)CC(=O)Nc1ccc(F)c(F)c1F 7.52%
C[C@@H]1ON(C)[C@H]2C[C@H]3c4cc(N5CCN(C)CC5)ccc4CCN3C(=O)[C@@H]12 -3.94%
COc1cc(C(=S)N2CCOCC2)cc(OC)c1OC(=O)c1cc([N+](=O)[O-])c(C)c([N+](=O)[O-])c1 -2.56%
O=C(CN1CCc2ccccc2C1)Nc1cccc(S(=O)(=O)N2CCOCC2)c1 4.91%
COc1cc(NC(=S)NNC(=O)CC(C)C)c(OC)cc1Cl 9.57%
O=C(COc1ccc(Cl)cc1)NCCSc1ccccc1 -0.51%
CCN(CC)C(=O)CC[C@@H]1CC[C@]2(CCCN(S(=O)(=O)C3CCCCC3)C2)O1 -5.4%
COC(=O)C1=C(C)NC(=S)NC1c1ccc(OC)cc1 (centres undefined) 0.81%
Cc1ccc2c(c1)N(CC(=O)NCCCN1CCCCC1)C(=O)c1cccnc1O2 -7.1%
C[C@@H](C(=O)N1CCNCC1)n1cc(CCC(=O)O)nn1 -0.49%
COc1ccc(C(=O)C2CCCN(S(=O)(=O)c3cccc(C)c3)C2)c(C)c1 (centres undefined) -7.45%
CCc1cccc(CC)c1NC(=O)COc1ccccc1C(=O)c1cc(C#N)c(=O)n(C2CCCCC2)c1 -4.12%
C=C1CCC(N(O)c2cc(C)on2)C(=C)CCC2C1CC2(C)C (centres undefined) -5.24%
O=C(NCC(F)(F)F)c1ccc(S(=O)(=O)NCCc2ccc3c(c2)OCCO3)cc1 0.28%
Cc1nnsc1C(=O)NCc1c(F)cccc1Cl 2.62%
COc1cccc(NC(=O)C2(C)CCN2Cc2ccccc2Cl)c1 (centres undefined) 0.5%
Cn1cc(-c2ccccc2)cc(C#N)c1=O -5.81%
COc1c(C)cc(C(O)c2ncc(-c3cccc(C(F)(F)F)c3)[nH]2)cc1C (centres undefined) 8.36%
Cc1ccc(S(=O)(=O)NCC(=O)NNC(=O)c2ccc(Br)cc2)cc1C 0.07%
Cc1cc([N+](=O)[O-])nn1Cc1ccc(F)cc1 -0.46%

inhibition, active:
CCOCC(=O)NCc1ccc2c(c1)cc(C)n2C 22.7%
Cc1cc2nc3c(=O)[nH]c(=O)nc-3n(C[C@H](O)[C@H](O)[C@H](O)CO)c2cc1C 16.3%
Cc1ccc(-c2nn(-c3ccccc3)cc2/C=C/C(=O)Nc2cccc(S(N)(=O)=O)c2)cc1 52%
CN(C)CCCn1c(N)c(C#N)c2nc(C#N)c(C#N)nc21 15.8%
Oc1ccc(N=Cc2sc3ccccc3c2Cl)cc1 36.1%
O=c1[nH]n(-c2ccc([N+](=O)[O-])cc2)c(=O)c2ccccc12 27.3%
CCC1C(=O)NCCN1C(=O)c1ccc2nc(Cc3ccc(OC)cc3)oc2c1 (centres undefined) 15.8%
